From PubChem BioAssay (NCATS) come the findings set out here.

“And” between values parts separate entries of the source, which are not always exact repeats. Equal values may be shown once. Results filed as inconclusive are left out. The source made the active and inactive calls. Calls follow the shape of the dose curve; as a rule, active = well fitted inhibition curve with a large enough effect; inconclusive = small, poorly fitted or top-dose-only effect; inactive = no such curve, though single readings can be large or run the other way.
Potency is read from the fitted curve at half-maximal effect.

The nature of this test: Confirmatory screen NINDS Rhodamine qHTS for Zika virus inhibitors (AID 1347161). Also: nearly all actives have a fitted effect of over 60% in size. Particulars: purified enzyme assay, Rhodamine110 substrate fluorescence, 15 min; series mostly up to 114 µM. The text has this:
Avindra Nath, Ph.D., National Institute of Neurological Disorders and Stroke (NINDS), Bethesda, MD
Radhakrishnan Padmanabhan, Ph.D., Georgetown University (GU), Washington D.C.
Zika Virus causes congenital defects, including microcephaly and is associated with Guillain-Barre syndrome, eningoencephalitis and myelitis in infected adult. […] Using a target-based approach, we hope to establish a screening paradigm to uncover novel, cell-active NS2B-NS3 protease (Zika Virus) specific inhibitors from NCATS' collection of small molecules using qHTS.
Four assay panel was created to identify potential Zika Virus inhibitors. Namely, (1) GU unlinked NS2B-NS3 AMC tagged protease qHTS, (2) GU unlinked NS2B-NS3 Rhodamine tagged protease qHTS, (3) NINDS linked NS2B-NS3 AMC tagged protease qHTS, (4) NINDS linked NS2B-NS3 Rhodamine tagged protease qHTS. Active compounds were re-acquired and re-screened to confirm inhibition. Inhibitors were further screened against various confirmatory and counterscreens in dose response format.
Early Translation Branch (ETB)
National Center for Advancing Translational Sciences (NCATS), Rockville, MD
National Institute of Health (NIH), Bethesda, Maryland
For the linked assay, Nath lab (NINDS) provided the purified linked NS2B-NS3 protease which is consists of hydrophilic domain of NS2B linked to the NS3 protease domain by a flexible (-[…]-) linker. Control compound aprotinin is obtained from Thermo Scientific (#78432; Waltham, Massachusetts). Rhodamine110 substrate ([N-Cbz]-Nle-Lys-Arg-Arg-Rhod110-Arg-Arg-Lys-Nle-[N-Cbz]) was purchased from either Genscript or Bachem.
1536-well Protease (Rhodamine110 Substrate) Assay:
Briefly, 3 microL of enzyme (25 nM final concentration), in assay buffer (10 mM Tris-HCl pH 8.0 with 0.01% Tween 20) were dispensed into a 1,536-well solid-bottom black plate (Greiner Bio One, Monroe, NC). Twenty-three nL of compounds (final concentration range 7.28 nM to 114 microM) or control Aprotinin (final concentration range 3.47 nM to 114 microM) were transferred via Wako Pin-tool (Wako Automation, Richmond, VA). Samples were incubated (room temperature, protected from light) for 15 minutes followed by a 1 microL Rhodamine110 substrate addition (1.5 microM final concentration). Plates were then immediately read on a ViewLux High-throughput CCD imager (PerkinElmer, Waltham, MA) equipped with FITC fluorescence optics (480(20) nm excitation, 540(25) nm emission), then incubated (room temperature, protected from light) for 15 minutes (~15% conversion). The change in fluorescence intensity over the 15-minute reaction period was normalized against no-inhibitor and no-enzyme controls and the resulting percent inhibition data were fitted to a 4-parameter Hill equation. Aprotinin was used as intraplate control.
For the compound `Cc1c(OCC(F)(F)F)ccnc1CS(=O)c1nc2ccccc2[nH]1` (stereo unspecified), the Potency entry was “inactive”. Consider `COc1cc2c(cc1OC)C1CC(=O)C(CC(C)C)CN1CC2` (stereo unspecified), for which the Potency result was “inactive”. Take `Oc1ccc(-c2nc(-c3ccc(F)cc3)c(-c3ccncc3)[nH]2)cc1`: the Potency entry is “inactive”. In the case of `O=c1c(O)c(-c2ccc(O)cc2O)oc2cc(O)cc(O)c12`, the Potency is 12.6 µM (active). `Cc1nc(-c2ccc(OCC(C)C)c(C#N)c2)sc1C(=O)O`: the Potency is 31.2 µM (active).

For the compound `CN(C)c1ccc(O)c2c1C[C@H]1C[C@H]3[C@H](N(C)C)C(=O)C(C(N)=O)=C(O)[C@@]3(O)C(=O)C1=C2O`, the Potency was 44.1 µM (active) and 35 µM (active). As to `C=C(c1ccc(C(=O)O)cc1)c1cc2c(cc1C)C(C)(C)CCC2(C)C`, the Potency is 1.96 µM (active) and 2.47 µM (active).

As for `N[C@@H](Cc1cc(I)c(Oc2cc(I)c(O)c(I)c2)c(I)c1)C(=O)O`, the Potency was 9.67 µM (active) and 12.6 µM (active). `CC(C)c1ccc2c(c1)c(SC(C)(C)C)c(CC(C)(C)C(=O)O)n2Cc1ccc(Cl)cc1`: the Potency is 1.56 µM (active). For the compound `CCc1nc(N)nc(N)c1-c1ccc(Cl)cc1`, the Potency result is “inactive”. For `O=c1c(O)c(-c2cc(O)c(O)c(O)c2)oc2cc(O)cc(O)c12`, the Potency is 14.1 µM (active).
